Reference: PubChem BioAssay AID1345085 (National Center for Advancing Translational Sciences (NCATS), 2018)
Inconclusive results are not listed. The source made the active and inactive calls. Calls follow the shape of the dose curve; as a rule, active = well fitted cell-killing curve with a large enough effect; inconclusive = small, poorly fitted or top-dose-only effect, or effect the other way; inactive = no such curve, though single readings can be large or run the other way. *1 amine or outer side, *2 acyl side, *3 side chain or, on linkers, in order; H or OH if unused. Where a SMILES comes first, the peptide text is derived from it. Bridges are numbered along the chain shown (N, C = ends). Roman numbers before positions name the chains, in order. [ ]: non-standard residue; d: D form. Actinocin(9to1) = Cc1c2oc3c(C)ccc(C(=O)[*:1])c3nc-2c(C(=O)[*:2])c(N)c1=O; NMeV = CN[C@H](C(=O)O)C(C)C; Sar = CNCC(=O)O

System: SKOV3
Assay: Confirmatory qHTS for gynecologic anti-cancer compounds from libraries of approved drugs and bioactive compounds; also: nearly all actives have a fitted effect of over 55% in size
Conditions: gynecologic cancer cell panel viability, ATPlite luminescence, 48 h; series mostly up to 57.6 µM
Method in brief: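 ATP-based luminescent viability (ATPlite) after 48 h drug treatment at 37 °C, 5% CO2, across 57.5 uM–0.977 nM in 1:3 steps. Cells seeded at 1,000 per well 16 h beforehand; IC50 values computed, HEK 293T as selectivity control.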
Potency is read from the fitted curve at half-maximal effect.

SMILES | Potency
CN1CCN(c2cccc(Nc3nc4c(-c5ccc(S(C)(=O)=O)cc5)cccn4n3)c2)CC1 | inactive
Cc1csc(NC(=O)c2sc3nc4c(c(C(F)(F)F)c3c2N)CCC4)n1 | 1530 nM (active)
NC(=O)Nc1cc(-c2cccc(F)c2)sc1C(=O)NC1CCCNC1 (stereo not drawn) | 5440 nM (active)
COc1ccc2c(c1)c(CC(=O)O)c(C)n2C(=O)c1ccc(Cl)cc1 | inactive
CCCCc1nc2cc(/C=C/C(=O)NO)ccc2n1CCN(CC)CC | 769 nM (active)
CN1C2CCC1CC(OC(=O)[C@H](CO)c1ccccc1)C2 (stereo partly drawn) | inactive
CC(C)Oc1ccc2c(=O)c(-c3ccccc3)coc2c1 | 21700 nM (active)
CCCCN(CCCC)CC(O)c1cc(Cl)cc2c1-c1ccc(Cl)cc1/C2=C/c1ccc(Cl)cc1 (stereo not drawn) | inactive
COc1ccc(-c2cc3nccn3c(Nc3ncccc3C(N)=O)n2)cc1OC | inactive
COc1cc(N2CCC(N3CCN(C)CC3)CC2)ccc1Nc1ncc(Cl)c(Nc2ccccc2S(=O)(=O)C(C)C)n1 | 19300 nM (active)
CC[C@H](CC#N)OC(=O)N[C@@H](C)c1cccc(NC(=O)Nc2ccc(-c3cnco3)c(OC)c2)c1 | inactive
CCCC(=O)O[C@]1(C(=O)CCl)[C@@H](C)C[C@H]2[C@@H]3CCC4=CC(=O)C=C[C@]4(C)[C@@]3(F)C(=O)C[C@@]21C | inactive
O=c1cc(CN2CCOCC2)occ1OCCCCCSc1ccnc2cc(C(F)(F)F)ccc12 | inactive
Cc1c2oc3c(C)ccc(C(=O)N[C@@H]4C(=O)N[C@H](C(C)C)C(=O)N5CCC[C@H]5C(=O)N(C)CC(=O)N(C)[C@@H](C(C)C)C(=O)O[C@@H]4C)c3nc-2c(C(=O)N[C@@H]2C(=O)N[C@H](C(C)C)C(=O)N3CCC[C@H]3C(=O)N(C)CC(=O)N(C)[C@@H](C(C)C)C(=O)O[C@@H]2C)c(N)c1=O (I: T[dV]P[Sar][NMeV] / II: T[dV]P[Sar][NMeV]; ester I:1-I:C, II:1-II:C; linker I:N-II:N via Actinocin(9to1)) | 544 nM (active)
CN[C@@H](C)C(=O)N[C@H]1CN(C(=O)CC(C)C)CC[C@H]2CC[C@@H](C(=O)NC(c3ccccc3)c3ccccc3)N2C1=O | 611 nM (active)
Cc1[nH]c2ccccc2c1CCNCc1ccc(/C=C/C(=O)NO)cc1 | 172 nM (active)
CC(=O)c1cnc2ccc(-c3cc(Cl)c(O)c(Cl)c3)nc2c1NC1CCC(CN(C)C)CC1 (stereo not drawn) | 498 nM (active)

SMILES | Potency
CC(C)n1c(/C=C/[C@@H](O)C[C@@H](O)CC(=O)O)c(-c2ccc(F)cc2)c2ccccc21 | 1720 nM (active)
Cc1cc(Nc2nc(N[C@@H](C)c3ccc(F)cc3)c(C#N)cc2F)n[nH]1 | 7690 nM (active)
COc1ccc(OC)c(-c2nnc3ccc(-c4ccc(OC)c(O[C@@H]5CCOC5)c4)nn23)c1 | inactive
CCN(CC)CCCC(C)Nc1ccnc2cc(Cl)ccc12 (stereo not drawn) | inactive
Cn1c(=O)c(F)c(Nc2ccc(I)cc2F)c2c(=O)n(CC(O)CO)cnc21 (stereo not drawn) | 485 nM (active)
O=C1Cc2cc(CCN3CCN(c4nsc5ccccc45)CC3)c(Cl)cc2N1 | inactive
CCN1CCN(Cc2ccc(Nc3ncc(F)c(-c4cc(F)c5nc(C)n(C(C)C)c5c4)n3)nc2)CC1 | inactive
CC(=O)NCC(=O)N1C2CCC1c1cc(Nc3ncc(C(F)(F)F)c(NC4CCC4)n3)ccc12 (stereo not drawn) | 17200 nM (active)
CC(C)(C(=O)NCC(F)(F)C(F)(F)F)C(=O)NC1C(=O)Nc2ccccc2-c2ccccc21 (stereo not drawn) | inactive
O=c1[nH]c(=O)n([C@H]2C[C@H](O)[C@@H](CO)O2)cc1F | inactive
Cc1cnc(Nc2ccc(OCCN3CCCC3)cc2)nc1Nc1cccc(S(=O)(=O)NC(C)(C)C)c1 | 10900 nM (active)
NS(=O)(=O)OC[C@@H]1C[C@@H](n2ccc3c(N[C@H]4CCc5ccccc54)ncnc32)C[C@@H]1O | inactive
C=CC(=O)Nc1cc2c(Nc3ccc(F)c(Cl)c3)ncnc2cc1OCCCN1CCOCC1 | 24300 nM (active)
CC[C@@]1(O)C(=O)OCc2c1cc1n(c2=O)Cc2c-1nc1ccccc1c2/C=N/OC(C)(C)C | 43.2 nM (active)
Nc1ccccc1NC(=O)c1ccc(CNC(=O)OCc2cccnc2)cc1 | 2170 nM (active)
Cc1cnc(Nc2ccc(F)cc2Cl)nc1-c1c[nH]c(C(=O)NC(CO)c2cccc(Cl)c2)c1 (stereo not drawn) | inactive
